PubChem BioAssay (EPA / NIEHS)
Activity calls are given as the source filed them. How the source made its calls: active means hit-call score of the fitted dose curve at least 0.9, where 1 is the maximum; inactive means score below 0.9.

Columns and labels:
Settings in all cases: mRNA level, 48 h; actives raise or lower the signal
[1] = read-out: flavin-containing dimethylaniline monooxygenases 3 (FMO3), FMO3 (gene 2328); assay: LTEA_HepaRG_FMO3: Life Technologies and Expression Analysis (LTEA) Assay for flavin-containing dimethylaniline monooxygenases 3 (FMO3) using HepaRG (AID 2283453);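 on AC50: differentiated human HepaRG liver cells in serum-free induction medium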
Summary of the method: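 Eight-point concentration-response in serum-free HepaRG cultures (top 100 uM, 0.5% DMSO, 48 h). Read-out: FMO3 mRNA level normalized to three endogenous control genes, fitted bidirectionally versus vehicle.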

[2] = read-out: Cytochrome P450 (CYP1A1), CYP1A1 (gene 1543); assay: LTEA_HepaRG_CYP1A1: Life Technologies and Expression Analysis (LTEA) Assay for Cytochrome P450 (CYP1A1) using HepaRG (AID 2283454)
Summary of the method: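 Using HepaRG cultures with 0.5% DMSO as vehicle, eight-concentration exposures (max 100 uM) lasted 48 h. Transcript levels were measured by TaqMan qRT-PCR and normalized to ACTB, GAPDH and POLR2A.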

[3] = read-out: CFLAR gene, CFLAR (gene 8837); assay: LTEA_HepaRG_CFLAR: Life Technologies and Expression Analysis (LTEA) Assay for CFLAR gene using HepaRG (AID 2283455)
Summary of the method: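 qRT-PCR read-out (Fluidigm/TaqMan) of CFLAR mRNA, normalized to three housekeeping genes, in differentiated human HepaRG cells after 48 h chemical exposure; 8-point half-log series from 100 uM in 0.5% DMSO; bidirectional curve fitting versus DMSO.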

[4] = read-out: Forkhead box O1 (FOXO1), FOXO1 (gene 2308); assay: LTEA_HepaRG_FOXO1: Life Technologies and Expression Analysis (LTEA) Assay for Forkhead box O1 (FOXO1) using HepaRG (AID 2283456)
Summary of the method: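 HepaRG, 48 h exposure, 8-pt half-log series from 100 uM in 0.5% DMSO, duplicates; Fluidigm qRT-PCR mRNA, housekeeping-normalised; bidirectional fit vs DMSO baseline.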

[5] = read-out: growth arrest and DNA damage 45 (GADD45A), GADD45A (gene 1647); assay: LTEA_HepaRG_GADD45A: Life Technologies and Expression Analysis (LTEA) Assay for growth arrest and DNA damage 45 (GADD45A) using HepaRG (AID 2283458)
Summary of the method: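 HepaRG, 48 h exposure, 8 conc. (top 100 uM, half-log steps), 0.5% DMSO vehicle, duplicates. Read-out: qRT-PCR mRNA level, housekeeping-normalized (ACTB/GAPDH/POLR2A). Curves fit bidirectionally vs DMSO baseline.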

[6] = read-out: Forkhead box O3 (FOXO3), FOXO3 (gene 2309); assay: LTEA_HepaRG_FOXO3: Life Technologies and Expression Analysis (LTEA) Assay for Forkhead box O3 (FOXO3) using HepaRG (AID 2283459)
Summary of the method: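 qRT-PCR readout of FOXO3 transcript, normalized to three housekeeping genes (ACTB, GAPDH, POLR2A); gain or loss fitted against 0.5% DMSO vehicle. HepaRG cells, 48 h chemical exposure, 8-point half-log series, top 100 uM.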

[7] = read-out: ABC Transporter (ABCB1), ABCB1 (gene 5243); assay: LTEA_HepaRG_ABCB1: Life Technologies and Expression Analysis (LTEA) Assay for ABC Transporter (ABCB1) using HepaRG (AID 2283460)
Summary of the method: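 HepaRG, 48 h exposure, 8-pt half-log series from 100 uM, 0.5% DMSO vehicle, duplicates. Readout: ABCB1 transcript by Fluidigm TaqMan qRT-PCR, housekeeping-normalized; bidirectional curve fit vs DMSO baseline.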

[8] = read-out: growth arrest and DNA damage 45 (GADD45B), GADD45B (gene 4616); assay: LTEA_HepaRG_GADD45B: Life Technologies and Expression Analysis (LTEA) Assay for growth arrest and DNA damage 45 (GADD45B) using HepaRG (AID 2283461)
Summary of the method: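 Human HepaRG monolayers receive chemicals for 48 h at eight half-log concentrations, highest 100 uM, in 0.5% DMSO. Expression is measured by TaqMan qRT-PCR and normalized to ACTB, GAPDH and POLR2A.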

[9] = read-out: ABC Transporter (ABCC3), ABCC3 (gene 8714); assay: LTEA_HepaRG_ABCC3: Life Technologies and Expression Analysis (LTEA) Assay for ABC Transporter (ABCC3) using HepaRG (AID 2283462)
Summary of the method: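 Transcriptional change of ABCC3 in HepaRG after 48 h treatment, determined by qRT-PCR normalized to endogenous controls. Concentrations spanned eight half-log steps to 100 uM in 0.5% DMSO.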

[10] = read-out: ABC Transporter (ABCB11), ABCB11 (gene 8647); assay: LTEA_HepaRG_ABCB11: Life Technologies and Expression Analysis (LTEA) Assay for ABC Transporter (ABCB11) using HepaRG (AID 2283463)
Summary of the method: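 HepaRG, 48 h exposure, 8-pt half-log CRC top 100 uM, 0.5% DMSO vehicle, duplicates. Readout: TaqMan qRT-PCR of ABCB11 mRNA, housekeeping-normalized (ACTB/GAPDH/POLR2A). Bidirectional fit vs DMSO baseline.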

[11] = read-out: ABC Transporter (ABCC2), ABCC2 (gene 1244); assay: LTEA_HepaRG_ABCC2: Life Technologies and Expression Analysis (LTEA) Assay for ABC Transporter (ABCC2) using HepaRG (AID 2283464)
Summary of the method: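 After plating and 48 h culture, HepaRG medium is replaced with serum-free induction medium and chemicals are added (8 concentrations, max 100 uM, 0.5% DMSO) for 48 h. Total RNA then undergoes qRT-PCR for ABCC2 with housekeeping normalization.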

[12] = read-out: Broad substrate specificity ATP-binding cassette transporter ABCG2 (Homo sapiens) (UniProt Q9UNQ0); assay: LTEA_HepaRG_ABCG2: Life Technologies and Expression Analysis (LTEA) Assay for ABC Transporter (ABCG2) using HepaRG (AID 2283465)
Summary of the method: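 HepaRG, 48 h exposure, 8-pt half-log series from 100 uM, 0.5% DMSO vehicle, duplicates. Readout: ABCG2 transcript by qRT-PCR (Fluidigm array), housekeeping-normalized; bidirectional curve fit relative to DMSO baseline.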

[13] = read-out: ATP-citrate lyase (ACLY), ACLY (gene 47); assay: LTEA_HepaRG_ACLY: Life Technologies and Expression Analysis (LTEA) Assay for ATP-citrate lyase (ACLY) using HepaRG (AID 2283466)
Summary of the method: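 qRT-PCR readout of ACLY transcript after 48 h chemical treatment of HepaRG cells; expression normalized to three housekeeping genes. Eight-point half-log series, highest 100 uM, 0.5% DMSO vehicle. Gain or loss fitted against DMSO baseline.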

[14] = read-out: Alkaline Phosphatase, Placental (ALPP) gene, ALPP (gene 250); assay: LTEA_HepaRG_ALPP: Life Technologies and Expression Analysis (LTEA) Assay for Alkaline Phosphatase, Placental (ALPP) gene using HepaRG (AID 2283468)
Summary of the method: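 Using human liver HepaRG cells, chemicals are tested in duplicate over 48 h at half-log concentrations topping at 100 uM; phenobarbital 1 mM serves as induction control. ALPP mRNA change by qRT-PCR, bidirectional fit against vehicle.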

[15] = read-out: Bcl-2 (BAD) gene, BAD (gene 572); assay: LTEA_HepaRG_BAD: Life Technologies and Expression Analysis (LTEA) Assay for Bcl-2 (BAD) gene using HepaRG (AID 2283469)
Summary of the method: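 HepaRG, 48 h exposure, 8-pt half-log curve from 100 uM in 0.5% DMSO, duplicates. Readout: TaqMan qRT-PCR for BAD mRNA, housekeeping-normalised (ACTB/GAPDH/POLR2A); gain or loss fitted against DMSO baseline.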

[16] = read-out: Bcl-2 (BAX) gene, BAX (gene 581); assay: LTEA_HepaRG_BAX: Life Technologies and Expression Analysis (LTEA) Assay for Bcl-2 (BAX) gene using HepaRG (AID 2283470)
Summary of the method: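 qRT-PCR read-out of BAX mRNA, normalized to three housekeeping genes, after 48 h chemical exposure of human HepaRG cells in serum-free induction medium; eight-point half-log series, top 100 uM, 0.5% DMSO vehicle; bidirectional fit versus DMSO.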

[17] = read-out: adenosine kinase (ADK) gene, ADK (gene 132); assay: LTEA_HepaRG_ADK: Life Technologies and Expression Analysis (LTEA) Assay for adenosine kinase (ADK) gene using HepaRG (AID 2283471)
Summary of the method: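 Following 48 h exposure of HepaRG cells in 0.5% DMSO (top concentration 100 uM, duplicate wells), ADK mRNA induction or suppression was measured by qRT-PCR, normalised to ACTB/GAPDH/POLR2A, and fitted bidirectionally relative to vehicle.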

[18] = read-out: Alpha-fetoprotein (AFP) gene, AFP (gene 174); assay: LTEA_HepaRG_AFP: Life Technologies and Expression Analysis (LTEA) Assay for Alpha-fetoprotein (AFP) gene using HepaRG (AID 2283472)
Summary of the method: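 qRT-PCR (Fluidigm TaqMan) readout of AFP transcript, normalized to three housekeeping genes, fitted bidirectionally against 0.5% DMSO baseline. HepaRG cells received chemicals for 48 h in serum-free induction medium, top concentration 100 uM, half-log steps.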

Measured: AC50

Broad substrate specificity ATP-binding cassette transporter ABCG2 (Homo sapiens), sequence (Q9UNQ0 whole entry, looked up): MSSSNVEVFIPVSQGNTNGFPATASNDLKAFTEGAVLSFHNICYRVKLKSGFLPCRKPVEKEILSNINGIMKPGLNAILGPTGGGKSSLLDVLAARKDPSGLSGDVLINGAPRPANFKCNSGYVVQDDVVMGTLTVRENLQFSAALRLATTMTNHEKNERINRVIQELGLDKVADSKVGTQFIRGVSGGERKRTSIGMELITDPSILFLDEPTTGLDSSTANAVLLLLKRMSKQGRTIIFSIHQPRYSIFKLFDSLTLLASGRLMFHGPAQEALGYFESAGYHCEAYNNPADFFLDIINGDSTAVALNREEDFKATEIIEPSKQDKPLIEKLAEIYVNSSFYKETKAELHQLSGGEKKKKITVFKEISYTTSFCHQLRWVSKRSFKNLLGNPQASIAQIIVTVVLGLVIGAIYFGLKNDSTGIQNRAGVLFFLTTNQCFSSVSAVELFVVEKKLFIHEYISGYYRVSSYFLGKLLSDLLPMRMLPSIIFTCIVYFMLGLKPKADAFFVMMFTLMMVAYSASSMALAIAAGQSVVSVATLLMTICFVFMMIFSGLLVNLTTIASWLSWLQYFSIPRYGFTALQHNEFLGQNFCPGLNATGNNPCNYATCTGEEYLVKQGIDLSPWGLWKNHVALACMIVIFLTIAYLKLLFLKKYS

CC(C)OC(=O)Nc1cccc(Cl)c1
active: [2] 50 µM | [5] 50 µM
inactive: all other assays above

COc1nn(CSP(=S)(OC)OC)c(=O)s1
active: [2] 24.3 µM
inactive: all other assays above

CCN(CC)C(=O)SCc1ccc(Cl)cc1
active: [2] 41.6 µM
inactive: all other assays above

CCC(C)Nc1c([N+](=O)[O-])cc(C(C)(C)C)cc1[N+](=O)[O-] (stereo not drawn)
active: [2] 12.9 µM | [7] 13 µM | [11] 17.8 µM | [12] 22 µM | [18] 50 µM
inactive: all other assays above

CCOCN(C(=O)CCl)c1c(C)cccc1CC
active: [1] 78.7 µM | [2] 50 µM | [8] 75.5 µM | [10] 82.5 µM | [18] 93.3 µM
inactive: all other assays above

CC(C)N(C(=O)COc1nnc(C(F)(F)F)s1)c1ccc(F)cc1
active: [1] 40.7 µM | [2] 50 µM | [10] 50 µM | [18] 37.6 µM
inactive: all other assays above
